# 3T3 cytotox: cytotoxic compounds in NIH 3T3 cells. NIH 3T3 viability, CellTiter-Glo ATP luminescence, 48-72 h. Potency, µM (top dose mostly 96.7 µM), actives largely listed as inhibitors. hit rate 4.3% among 94,000; also: nearly all actives have a fitted effect of over 55% in size
#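 Luminescent ATP readout (CellTiter-Glo, 10 min RT) after 48 or 72 hr compound exposure of NIH 3T3 cells seeded at 400 cells/well in 1536-well format; quantitative HTS.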
# hNpr1 antagonist: blocks ANP-stimulated signaling of human Npr1 receptor. Potency, µM (doses to about 46.3 µM), usual class: inhibitors. HEK293 hNpr1 GloSensor cGMP, ANP-stimulated luminescence. P16066. hit rate 1.6% among 76,000; calls by dose curve; also: nearly all actives have a fitted effect of over 60% in size
#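 Compound pre-incubated 30 min at room temperature on GloSensor-loaded HEK293 cells stably carrying hNpr1 and the pGS-40F cGMP biosensor. Stimulation uses hNppA at 0.1 nM final; luminescence is taken at baseline and 20 min post-agonist.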
# FLuc inh: Photinus pyralis luciferase inhibition; purified P. pyralis luciferase, luminescence, biochemical; Potency, µM (top dose mostly 115 µM), usual class: inhibitors; hit rate 2.5% among 76,000; also: nearly all actives have a fitted effect of over 65% in size
# Target sequence (P08659 whole entry, looked up): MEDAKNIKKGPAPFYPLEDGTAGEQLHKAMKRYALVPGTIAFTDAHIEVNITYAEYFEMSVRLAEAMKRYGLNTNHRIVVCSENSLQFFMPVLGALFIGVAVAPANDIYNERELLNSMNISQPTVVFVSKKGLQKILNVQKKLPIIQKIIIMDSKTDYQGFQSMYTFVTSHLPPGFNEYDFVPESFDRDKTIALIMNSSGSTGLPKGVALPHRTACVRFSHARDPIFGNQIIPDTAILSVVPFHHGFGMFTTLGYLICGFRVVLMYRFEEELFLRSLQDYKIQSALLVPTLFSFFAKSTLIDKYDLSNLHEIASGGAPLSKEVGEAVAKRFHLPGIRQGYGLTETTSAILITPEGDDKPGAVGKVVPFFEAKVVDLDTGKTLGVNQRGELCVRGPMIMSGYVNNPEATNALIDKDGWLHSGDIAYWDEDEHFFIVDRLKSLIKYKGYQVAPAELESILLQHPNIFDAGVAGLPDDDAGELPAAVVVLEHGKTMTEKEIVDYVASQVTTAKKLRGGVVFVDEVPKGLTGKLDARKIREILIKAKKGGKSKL
#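 Inhibitors were tested against purified firefly luciferase in a biochemical, low-substrate format (both substrates at 10uM) and luminescence measured with a CCD imager.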
# HEK293 tox: kills HEK 293 cells; HEK 293 viability, ATP luminescence (CellTiter-Glo), 48-72 h; Potency, µM (top dose mostly 115 µM), actives largely listed as inhibitors; hit rate 6.6% among 94,000; AID 1345083; also: nearly all actives have a fitted effect of over 60% in size
#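 ATP-coupled CellTiter-Glo luminescence served as viability read-out, recorded 10 min after reagent addition at room temperature. HEK 293 cells, 250 cells/well, had been incubated with pintool-transferred compound for 48 or 72 hr at 37 degree Celsius.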
# A number is an active result; i = inactive; ? = inconclusive; nt = no result shown. Compounds with a hit are over-represented: about 11% of the library has one in this group of screens. Unless noted, calls follow the shape of the dose curve; as a rule, active = well fitted curve in the direction sought with a large enough effect; inconclusive = small, poorly fitted or top-dose-only effect, or another doubt; inactive = no such curve, though single readings can be large; an effect the other way counts as inactive or inconclusive.
SMILES,3T3 cytotox,hNpr1 antagonist,FLuc inh,HEK293 tox
O=C(NC1CCN(c2cc(-c3ccc(Cl)cc3)[nH]n2)C1)c1ccc(F)cc1F (stereo unspecified),?,?,i,50µM
COCC1CN(C)CC12CCN(S(=O)(=O)c1cccc(OC)c1)CC2 (stereo unspecified),?,i,i,?
COc1ccc(C(=O)NC2CCN(c3cc(-c4ccc(Cl)cc4)[nH]n3)C2)c(OC)c1 (stereo unspecified),35µM,i,i,45µM
COc1ccc2[nH]c(C[C@@H]3C[C@@H](C(C)C)[C@H](CN(C)C)C=C3C)nc2n1,89µM,i,i,?
CN1CCC(NC(=O)c2cccc3c2CCN3C(=O)Nc2ccccc2)CC1,?,i,22µM,i
N#Cc1ccc2nc([C@H]3CCN(Cc4ccc(F)c(F)c4)C3)[nH]c2c1,32µM,i,i,?
COc1ccc(-c2cn3c(n2)CO[C@@H](CNC(=O)c2ccccc2OC)C3)cc1,i,i,?,71µM
COc1ccccc1-c1[nH]nc2ncc(CNc3ccccn3)nc12,?,i,i,?
Cc1ccc(-n2c(C3CCN(C(=O)c4cccc(F)c4)CC3)n[nH]c2=O)cc1,35µM,i,i,i
CCNC(=O)N[C@H]1[C@H](O)[C@@H](N2CCN(C(C)=O)CC2)[C@@H]2OC[C@H]1O2,i,i,i,i
O=C(c1ccc2cc[nH]c2c1)N1CCC(n2cc(-c3nc(-c4ccccc4)no3)nn2)CC1,?,i,?,40µM
CC(C)(C)C(=O)NC1CCCc2c1[nH]c1ccc(F)cc21 (stereo unspecified),?,i,i,44.7µM
O=C(c1ccco1)N1CCCC(CCc2cccc(F)c2)C1 (stereo unspecified),?,i,i,79µM
CC(C)(C)NC(=O)C[C@@H]1CCNC[C@@H]1Cc1cc(CC2CCCCC2)on1,35.5µM,i,i,44.7µM
COc1cccc(NC(=O)[C@@H]2C[C@@H](c3ccc(F)cc3)N(CCOc3ccccc3)C2)c1,?,?,i,40µM
COCCNC[C@@H]1C=C(C)[C@H](Cc2nnc(-c3ccc(N(C)C)cc3)o2)C[C@H]1C(C)C,39.8µM,i,i,25.1µM
CCc1ccc(S(=O)(=O)N2CCC(OC3CCN(Cc4ccccc4)CC3)CC2)cc1,35µM,i,i,?
Cc1ccc(-c2cc(N3CCCN(C(=O)c4cccc(N(C)C)c4)CC3)n[nH]2)cc1C,40µM,?,?,?
O=C(Cc1ccsc1)N1CCC(n2cc(-c3nc(-c4ccccc4)no3)nn2)C1 (stereo unspecified),i,i,56µM,?
COc1cc(OC)cc(C(=O)N2CCC3(CC2)NC(=O)N(c2ccc(F)cc2)N3)c1,25.1µM,i,i,28.2µM
CCn1ccc(C(=O)N2CC(N(C)Cc3cccnc3)C2)n1,i,nt,nt,i
COc1cc(CNc2nc(-c3c(C)noc3C)cc3cc(CN(C)C)oc23)cc(OC)c1,?,i,i,?
O=C(CNC(=O)c1ccc(-c2cnc3ccccc3c2)cc1)NCc1ccc2c(c1)OCO2,i,nt,nt,50µM
O=C(NCc1ccccc1)C1CCc2nnc(C3CCN([S+](=O)([O-])c4ccccc4Cl)CC3)n21 (stereo unspecified),i,nt,nt,i
CN1CCC2(C1)CN(Cc1ccccc1)c1ccc(C(=O)NCCOc3ccccc3)cc12 (stereo unspecified),?,i,i,32µM
SMILES,3T3 cytotox,hNpr1 antagonist,FLuc inh,HEK293 tox
CCCNCc1ccc(-c2ccccc2)o1,i,i,i,i
O=C(C1CC1)N1CCCN(c2ccnc3ccnn23)CC1,i,nt,nt,i
O=C(c1ccc2ccccc2n1)N1CCC(n2cc(-c3nc(-c4ccccc4)no3)nn2)C1 (stereo unspecified),?,?,28µM,?
Cc1cccc(-c2noc([C@@H]3C[C@@H](O)CN3Cc3cccc(C#N)c3)n2)c1,?,i,?,?
Clc1ccccc1C1Cn2cnc(-c3nc(-c4ccccn4)no3)c2CO1 (stereo unspecified),?,i,25µM,?
O=C(Nc1ccccc1)O[C@@H]1CO[C@H]2[C@@H]1OC[C@@H]2n1nnnc1-c1ccc2c(c1)OCCO2,i,i,45µM,i
O=[S+]([O-])(c1ccccc1)N1CCN(Cc2ccccc2-c2ccccc2F)CC1,?,nt,nt,22µM
CCn1c(CO)nnc1C1CC(NC(=O)CCc2n[nH]c3c2CCCC3)C1 (stereo unspecified),i,i,i,i
CC(NC(=O)C1CCN(C(=O)c2ncn3c2COC(c2ccc(F)cc2)C3)CC1)c1ccc(F)cc1 (stereo unspecified),i,i,i,i
O=C(CCC1CCN(C(=O)c2ccccc2F)CC1)NCCCc1ccccc1,i,i,i,?
O=C(c1ccncc1)N1CCC(c2noc(COc3ccc(F)cc3)n2)CC1,i,?,i,?
CCNC(=O)N1C[C@@H](F)[C@@H](OCc2nc3ccc(C)cc3[nH]2)C1,i,i,63µM,i
O=C(Cc1ccc(N(Cc2ccccc2)C(=O)c2ccco2)cc1)NCCc1ccccc1,?,i,i,50µM
COCc1ccc(CN[C@H]2C[C@@H](Cc3cc(CN4CCCCC4)on3)C2(C)C)o1,?,i,i,?
COc1ccc(Cn2c(=O)c(C(=O)N3CCN(C(=O)c4ccccc4Cl)CC3)nc3cccnc32)cc1,i,nt,nt,i
CCN(CC)C(=O)CCC1CCN(C(=O)c2ccccc2F)CC1,i,i,35.5µM,i
CNC(=O)N1CCC(C2CCN(C(=O)Cc3ccccc3)C2)CC1 (stereo unspecified),i,i,i,i
CCN1CCN(C(=O)c2cc3n(n2)CC(c2ccc(Br)cc2)OC3)CC1 (stereo unspecified),?,i,i,?
Cc1ccc([S+](=O)([O-])NC2CCN(c3nccc(Nc4ccccc4F)n3)CC2)cc1,39.8µM,nt,nt,28.2µM
COCc1ccccc1-c1cn(C)c(=O)n2cc(COc3ccc(Cl)cc3)nc12,?,?,i,?
COc1ccc(NC(=O)c2cn3cc(-c4cccc(C(F)(F)F)c4)sc3n2)cc1,i,nt,nt,i
C=CCOc1c(OC)ccc2c1CN(CCOC)C(=O)CCN2CC(O)COc1ccccc1 (stereo unspecified),i,nt,nt,?
COC(=O)CCNC(=O)C1c2ccccc2C(=O)N(Cc2ccccc2)C12CCCC2 (stereo unspecified),i,i,i,i
COc1ccc(F)cc1-c1ccc(CN2CCCCC2C(=O)NCc2cccnc2)cc1 (stereo unspecified),?,nt,nt,50.1µM
Cc1ccc(C(=O)N2CCCC(N3C(=O)c4c(c(C)nn4-c4ccccc4)C3C)C2)cc1 (stereo unspecified),?,nt,nt,45µM
SMILES,3T3 cytotox,hNpr1 antagonist,FLuc inh,HEK293 tox
CC1=C[C@@H](CNC(=O)CCCC(=O)O)[C@H](C(C)C)C[C@H]1Cc1nc2ncccc2[nH]1,i,i,i,i
CCN(CC)C(=O)N1CCC(c2noc(COc3ccc(F)cc3)n2)C1 (stereo unspecified),?,nt,nt,44.7µM
O=C(NC1CCCN(c2cc(-c3ccc(F)cc3)[nH]n2)C1)c1cccnc1 (stereo unspecified),i,i,?,?
COc1ccc(-c2cc(N3CCC(NC(=O)c4ccc(F)cc4F)CC3)n[nH]2)cc1,?,i,i,?
COc1cccc(C(=O)N2CCN(CCn3nc4n(c3=O)CCCC4)CC2)c1,i,nt,nt,i
O=C(c1ccccc1OC1CCN(Cc2ccc(-n3cccn3)cc2)CC1)N1CCCCC1,i,i,i,?
O=C(NC1CCCC1)O[C@H]1COCCN(c2nc3ccccc3o2)C1,i,i,i,i

# From PubChem BioAssay
